Bioassay records (PubChem BioAssay)
ELG1 genotoxic – inducers of genotoxicity in HEK293T ELG1-luciferase cells | hit rate 1.3% among 330,000 | HEK293T ELG1-luciferase reporter, luminescence, 16 h | Potency, µM (doses to about 46 µM), without a hit: top-dose activity change, positive = activation, most hits filed as activators | AID 504466; note: % of control where 0% means no effect; nearly all actives have a fitted effect of over 60% in size
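Step 1: seed 2,000 HEK293T ELG1-luciferase cells per well. Step 2: add compound or DMSO, incubate 16 hr at 37 °C. Step 3: ONE-Glo, 30 min at room temperature, read luminescence.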
SMN2 splice up – enhancers of SMN2 splice variant expression; HEK293 SMN2-luciferase splicing reporter, luminescence, 30-36 h; Potency, µM (series often up to 46.1 µM), for the others: at the top dose activity change, positive = activation, actives largely listed as activators; hit rate 2.8% among 210,000; note: % of control where 0% means no effect; nearly all actives have a fitted effect of over 55% in size
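HEK293 cells carry an SMN2 […]–luciferase reporter in which exon 7 inclusion puts luciferase in frame. Cells were plated 10-12 h before compound addition, then incubated 30-36 h at 37C. ONE-Glo luminescence was read; sodium butyrate at 4.5 mM final served as control.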
FLuc counter – counter-screen for miR-21 project: firefly luciferase inhibitors or activators; hit rate 6.9% among 360,000; AID 588342; purified FLuc, Km substrates, luminescence inhibition; Potency, µM (titrated, usually from 57.5 µM), for the others: top-dose activity change, negative = inhibition, actives largely listed as inhibitors;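 note: plate controls were vehicle for no effect and reference inhibitor for full effect; nearly all actives have a fitted effect of over 55% in size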
Target sequence (P08659 whole entry, looked up): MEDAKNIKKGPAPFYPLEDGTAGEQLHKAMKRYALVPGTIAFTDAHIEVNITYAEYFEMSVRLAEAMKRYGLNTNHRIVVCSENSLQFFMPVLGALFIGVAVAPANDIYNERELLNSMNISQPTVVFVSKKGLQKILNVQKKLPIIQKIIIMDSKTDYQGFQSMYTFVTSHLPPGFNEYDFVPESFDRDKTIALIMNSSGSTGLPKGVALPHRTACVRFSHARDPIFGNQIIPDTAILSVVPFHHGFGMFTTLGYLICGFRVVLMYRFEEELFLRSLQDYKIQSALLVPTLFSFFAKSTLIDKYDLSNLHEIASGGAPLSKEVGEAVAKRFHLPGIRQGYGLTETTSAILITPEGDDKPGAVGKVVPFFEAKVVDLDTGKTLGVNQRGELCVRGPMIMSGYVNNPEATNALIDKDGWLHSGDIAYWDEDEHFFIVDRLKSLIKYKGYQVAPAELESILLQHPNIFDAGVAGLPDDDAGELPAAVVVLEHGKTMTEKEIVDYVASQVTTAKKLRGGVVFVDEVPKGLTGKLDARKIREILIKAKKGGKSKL
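Biochemical qHTS of compounds, final roughly 60 µM downward over six points, against 10 nM purified firefly luciferase using Km concentrations of substrates (10 uM D-luciferin, 10 uM ATP) in Tris acetate pH 7.5 buffer; luminescence output.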
Rab9 promoter act – activators of Rab9 promoter; Huh7 Rab9 promoter-luciferase reporter, luminescence, 24 h; Potency, µM (titrated, usually from 9.22 µM), for inactives: top-dose activation, negative = inhibition, hits mostly activators; hit rate 2.8% among 320,000; note: % of control where 0% means no effect; nearly all actives have a fitted effect of over 60% in size
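Cell-based reporter: Huh7 stable for Rab9 promoter-driven luciferase, plated in reduced-serum medium with 10% FBS at 1500 cells/well, compound-treated 24 h at 37 °C, luminescence read after 10 min reagent.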
NPC1 promoter act – NPC1 promoter activation. Potency, µM (doses to about 9.22 µM), without a hit: at the top dose activation, actives largely listed as activators. hit rate 2.4% among 320,000. Huh7 NPC1 promoter luciferase reporter, 24 h; note: % of control where 0% means no effect; nearly all actives have a fitted effect of over 60% in size
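Huh7 reporter cells (NPC1 promoter driving luciferase) are dosed with compound for 24 h at 37 °C, 5% CO2; luciferase detection reagent is then added and luminescence measured after 10 min at ambient temperature.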
An asterisk follows results filed as active; ? = inconclusive; / = no result shown; [ ] = dose if it differs, or a comment. Shown are actives, neighbours in structure and some others; about 7.5% of the full set was active somewhere. Calls come from the whole dose curve; as a rule, active = well fitted curve in the direction sought with a large enough effect; inconclusive = small, poorly fitted or top-dose-only effect, or another doubt; inactive = no such curve, though single readings can be large; an effect the other way counts as inactive or inconclusive. Potency is the fitted concentration of half-maximal effect.

SMILES	ELG1 genotoxic	SMN2 splice up	FLuc counter	Rab9 promoter act	NPC1 promoter act
COC(=O)C1=C(CSc2nc3ccccc3s2)NC(=O)NC1c1ccc(F)cc1 (configuration not stated)	1%	-13%	-7%	-7%	-2%
CC(=O)O[C@@H](C)C[N+](C)(C)C	/	-1%[20.6 µM]	/	/	/
Cc1nn2c(-c3ccccc3)ccnc2c1Br	2%	/	-15%	-11%	-4%
COc1ccccc1Nc1nnc(SCC(=O)c2cc(C)n(CC3CCCO3)c2C)s1 (configuration not stated)	-4%	-18%	?	-5%	-4%
Cc1ccc(NC(=O)c2ccccc2OCC(=O)c2ccc(F)cc2)cc1	12%	18%	-1%	-3%	-2%
NC(=O)C1CC(=O)N(c2ccc(OCC(=O)Nc3ccc(F)cc3)cc2)C1 (configuration not stated)	4%	/	-6%	10%	7%
COc1cccc(/C=C/C(=O)OCC(=O)NC2CCCCCCC2)c1	-1%	/	/	/	/
COc1ccc(-c2cn(Cc3ccc(C(=O)c4ccccc4)cc3)nn2)cc1	18µM*	/	11µM*	?	?
O=c1c2ccccc2sn1-c1ccc(S(=O)(=O)N2CCCC2)cc1	0%	-7%	4.8µM*	21%	9%
COc1ccc(-c2ccc(NC(=O)c3ccc(Br)o3)cc2)nn1	2.1µM*	/	?	1.1µM*	2µM*
Cc1ccc(-n2[nH]c(C)c(/C=C3/C=Nc4ccccc43)c2=O)cc1C	12%	18µM*	-2%	-1%	16%
O=C1N/C(=N/O)S/C1=C/c1cccc([N+](=O)[O-])c1	5%	-14%	21µM*	-1%	9%
Cc1ccc2nc(N(Cc3cccnc3)C(=O)C3COc4ccccc4O3)sc2c1 (configuration not stated)	/	/	0%	/	/
CCn1nc(C)c(NC(=O)c2cnn3c(C(F)F)cc(-c4ccccc4)nc23)c1C	-3%	/	-4%	0%	-6%
O=C(Nc1ccc(C(=O)N2CCN(c3cccc(Cl)c3)CC2)cc1)c1nsc2ccccc12	/	/	4.3µM*	/	/
CCn1nnc(NC(=O)c2ccc(Br)o2)n1	-2%	/	-5%	0%	2%
Cc1cccc(NCc2ccc(N(C)C)cc2)n1	18µM*	/	11µM*	?	?
CCOc1ccccc1C(=O)Nc1cccc2cccnc12	-5%	/	27µM*	0%	-2%
Cc1ccc(-c2cc(C(=O)NCc3cnn(C)c3C)c3ccccc3n2)cc1C	/	?	2.1µM*	/	/
CC(C)c1ccc(C2=CC(c3ccc(C(C)C)cc3)n3nnnc3N2)cc1 (configuration not stated)	/	/	2.7µM*	/	/
CCn1c(=O)n(-c2ccc3c(c2)OCO3)c2nc(-c3ccc(C(C)C)cc3)nc(C(N)=O)c21	/	11%	-5%	/	/
Cn1cc(C(=O)Nc2ccccn2)c(=O)c2ccccc21	?	/	15µM*	?	?
COc1cc(C)ccc1OCCCOc1ccccc1Cl	?	13µM*	6.7µM*	3.5µM*	2.8µM*
Nc1nc(SCC(=O)NCCCO)nc2sc3c(c12)CCC3	-4%	-7%	-18%	-6%	-3%
O=C1NC(=O)/C(=C/c2cc3c(cc2Br)OCO3)S1	1%	/	?	3%	-3%
SMILES	ELG1 genotoxic	SMN2 splice up	FLuc counter	Rab9 promoter act	NPC1 promoter act
CCCC(CCC)C(=O)Nc1cccc(-c2nc3cccnc3s2)c1	/	/	0%	/	/
CC(C)c1ccc(C(=O)NC2=NCCS2)cc1	1.6µM*	2µM*	1.9µM*	0.4µM*	0.56µM*
O=C(Cc1csc(-c2ccccc2)n1)NCc1ccc(F)cc1	1%	/	-19%	0%	-1%
CNC(=O)c1c(Br)cnn1-c1ccc(C)cc1	?	/	7.6µM*	3.2µM*	2.8µM*
C=Cc1ccc(Cn2c(C(=O)O)c(CNCCc3ccccc3)c3ccc(C)cc32)cc1	/	/	-14%	/	/
O=C1N=C(O)CN1/N=C\c1ccc(-c2ccc([N+](=O)[O-])cc2)o1	/	-17%[20.6 µM]	/	/	/
CC1=CC(=C(C#N)c2nc3ccccc3s2)C=C(C)N1c1ccc(F)cc1	13%	?	3.4µM*	30%	24%
N#Cc1ccc(Nc2nn3c(=O)c4ccccc4nc3s2)cc1	/	/	-13%	/	/
Cc1ccc(NC(=O)CCCC2CCCCC2)c(O)c1	?	/	8.5µM*	?	?
N#C/C(=C\c1ccc(N2CCOCC2)o1)C(=O)NC1CCCCC1	10%	/	17µM*	27%	19%
c1ccc(-c2n[nH]c(-c3ccccn3)n2)cc1	?	11µM*	12µM*	3.5µM*	2µM*
CN(C)S(=O)(=O)c1cccc(NC(=O)COC(=O)CCSc2ccc(Cl)cc2)c1	1%	-4%	21µM*	2%	-2%
Cc1c(C(=O)N(C)c2ccc(Cl)cc2)cnn1-c1ccccc1	14%	/	?	?	?
Cc1cc(C)c2oc(-c3ccc(C)c(NC(=S)NC(=O)c4cccs4)c3)nc2c1	11%	-43%	?	4%	3%
O/N=C(\CN1CCCCC1)c1ccccc1	-7%	/	-3%	-2%	-6%
Cn1c(CNc2nc3ccccc3n2C)nc2ccccc21	9%	?	?	?	3.5µM*
Cc1ccc(C)n1-n1c(C)nc2sc(-c3ccccc3)cc2c1=O	?	-16%	17µM*	?	?
Cc1ccc(/C=N/Nc2ccccn2)s1	?	/	11µM*	?	?
CCc1noc(C)c1C(=O)N1CC(C)SC1=Nc1ccc(Cl)cc1 (configuration not stated)	-2%	/	1%	1%	0%
COc1ccc(C2CC(c3ccccc3)=NN2C(=O)COC(=O)c2cccc(N)c2)cc1 (configuration not stated)	-3%	/	/	/	/
COc1ccc(NC(=O)Nc2ccc(F)cc2F)cc1	?	20µM*	5.4µM*	2.8µM*	2.2µM*
N#C/C(=N\Nc1cccc(C(F)(F)F)c1)C(=O)c1csc(-c2cccnc2)n1	-9%	/	?	-8%	-1%
CCOc1ccc(NC(=O)Nc2ccon2)cc1	?	/	24µM*	?	25%
